Hits are enriched below; roughly 2.3% of the tested compounds scored in any of these assays.
Pf Dd2 inh = blocks growth of Plasmodium falciparum Dd2 parasites; P. falciparum Dd2 growth, SYBR Green, 72 h; hits give low values; activity change, % at 10 µM; 2.3% of 94,000 active; AID 1159554; in the data active = activity change below about -80%
C diff growth = blocks growth of Clostridium difficile; AID 1259249; growth activity, negative = inhibition, % at 16 µg/mL (by protocol); 0.25% of 86,000 active; Clostridium difficile clinical isolate growth, OD600, 24 h; hits give low values;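 active = mean growth activity at or below -80% and every replicate also at or below -80%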;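 also: 0% = DMSO wells and -100% = levofloxacin 16 µg/mL wells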
Starred values were filed as active, the others as inactive.

Screening C[C@@H]1CCCCO[C@@H](CN(C)S(=O)(=O)c2ccc(Cl)cc2)[C@H](C)CN([C@@H](C)CO)C(=O)c2cc(NC(=O)c3ccccc3)ccc2O1 returned Pf Dd2 inh -70 and C diff growth 2.
For CO[C@H]1CN(C)C(=O)c2ccc(NC(C)=O)cc2OC[C@H](C)N(Cc2cc(F)ccc2F)C[C@@H]1C the results were Pf Dd2 inh -18 and C diff growth -3.
For C[C@H](CO)N1C[C@H](C)[C@@H](CN(C)C(=O)C2CC2)Oc2cc(-c3cccc(F)c3)ccc2S1(=O)=O the results were Pf Dd2 inh 12 and C diff growth 0.
`O=S(=O)(c1cccc(F)c1)N1CC[C@@H]2[C@H](CO)Nc3ccc(-c4cccc(F)c4)cc3[C@@H]21` gave Pf Dd2 inh -6 and C diff growth -12.
`COc1ccc(NC(=O)N(C)C[C@@H]2Oc3c(NC(=O)Nc4ccccc4)cccc3C(=O)N([C@H](C)CO)C[C@@H]2C)cc1` gave Pf Dd2 inh -17 and C diff growth 6.
COc1ccc2c3c(n(C)c2c1)[C@@H](CO)N(CC1CC1)CC31CCN(C(=O)Nc2ccccc2)CC1 was read as Pf Dd2 inh -73 and C diff growth -1.
Screening COc1ccc2c3c([nH]c2c1)[C@H](CO)N(C)CC31CCN(S(=O)(=O)c2cccc(F)c2)CC1 returned Pf Dd2 inh -60 and C diff growth 7.
CN(C)C(=O)c1ccc(-c2ccc3c(c2)[C@H]2[C@H](CCN2Cc2ccc4c(c2)OCO4)[C@@H](CO)N3)cc1 was read as Pf Dd2 inh -54 and C diff growth 67.
`CN(C)C(=O)C[C@@H]1C=C[C@@H](NC(=O)C2CCOCC2)[C@@H](CO)O1` gave Pf Dd2 inh 5 and C diff growth -2.
C[C@@H]1CCCCO[C@@H](CN(C)C(=O)Nc2cccc3ccccc23)[C@@H](C)CN([C@@H](C)CO)C(=O)c2cc(NC(=O)Nc3ccc(C(F)(F)F)cc3)ccc2O1 was read as Pf Dd2 inh -91* and C diff growth 6.
`Cc1ccc(S(=O)(=O)N(C)C[C@H]2OCCCC[C@H](C)Oc3ccc(NS(=O)(=O)c4ccc(F)cc4)cc3C(=O)N([C@@H](C)CO)C[C@H]2C)cc1` gave Pf Dd2 inh -82* and C diff growth 2.
`C[C@@H]1CN([C@H](C)CO)S(=O)(=O)c2ccc(-c3cncnc3)cc2O[C@H]1CN(C)C(=O)C1CCC1` gave Pf Dd2 inh 8 and C diff growth 5.
C[C@@H]1CCCCO[C@H](CN(C)Cc2ccc(Cl)c(Cl)c2)[C@@H](C)CN([C@@H](C)CO)C(=O)c2cc(NC(=O)Nc3ccc(C(F)(F)F)cc3)ccc2O1 was read as Pf Dd2 inh -86* and C diff growth 22.
Screening O=C(C1CCCC1)N1CCCCN2[C@@H](CO)[C@H](c3ccc(C#CC4CC4)cc3)[C@@H]2C1 returned Pf Dd2 inh -2 and C diff growth 30.
For COc1ccc2c3c(n(C)c2c1)[C@H](CO)N(C(=O)Cc1ccccc1)CC31CN(C(=O)Cc2ccccc2)C1 the results were Pf Dd2 inh -83* and C diff growth 9.
Screening CNC(=O)C[C@H]1CC[C@@H]2[C@H](COC[C@@H](O)CN2C(=O)Nc2ccc(Cl)c(Cl)c2)O1 returned Pf Dd2 inh -8 and C diff growth 0.
`C[C@H]1CN([C@@H](C)CO)C(=O)c2cc(NC(=O)Nc3cccc4ccccc34)ccc2O[C@@H]1CN(C)S(=O)(=O)c1ccc(Cl)cc1` gave Pf Dd2 inh -32 and C diff growth -12.
`CCC(=O)N(C)C[C@H]1Oc2cc(C3=CCCC3)ccc2S(=O)(=O)N([C@@H](C)CO)C[C@@H]1C` gave Pf Dd2 inh -11 and C diff growth -8.
Screening CN(C)C(=O)[C@@H]1[C@@H](CO)[C@@H]2Cn3c(ccc(-c4ccc(F)cc4)c3=O)[C@@H]2N1C(=O)c1ccccn1 returned Pf Dd2 inh -9 and C diff growth -2.
Screening C/C=C/c1ccc([C@@H]2[C@H](CO)N(C(=O)CC)C23CN(S(C)(=O)=O)C3)cc1 returned Pf Dd2 inh -3 and C diff growth 4.
`O=C(C[C@@H]1CC[C@H]2[C@@H](COC[C@@H](O)CN2C(=O)Nc2ccc(Cl)c(Cl)c2)O1)NCc1ccc(F)cc1` gave Pf Dd2 inh 2 and C diff growth -28.
For COc1cccc(C(=O)Nc2ccc3c(c2)OC[C@@H](C)N(C)C[C@H](C)[C@H](OC)CN(C)C3=O)c1 the results were Pf Dd2 inh -33 and C diff growth -2.
`C[C@@H]1CCCCO[C@@H](CN(C)C(=O)C2CCCCC2)[C@H](C)CN([C@H](C)CO)C(=O)c2cc(NC(=O)Nc3cccc4ccccc34)ccc2O1` gave Pf Dd2 inh -41 and C diff growth -5.
For O=C(C1CCCCC1)N1CC2(C1)[C@@H](c1ccccc1)[C@@H](CO)N2C(=O)NC1CCCC1 the results were Pf Dd2 inh 18 and C diff growth 1.
Screening CS(=O)(=O)N1[C@H](C#N)[C@H](c2ccccc2-c2ccc(F)cc2)[C@H]1CO returned Pf Dd2 inh -86* and C diff growth -15.
`COCC(=O)Nc1ccc2c(c1)[C@@H]1C[C@@H](CC(=O)NCc3ccccc3OC)O[C@@H](CO)[C@@H]1O2` gave Pf Dd2 inh -18 and C diff growth -3.
OC[C@@H]1Nc2ccc(C#Cc3ccc(F)cc3)cc2[C@H]2NCC[C@@H]12 was read as Pf Dd2 inh -89* and C diff growth 48.
COc1ccc(NC(=O)Nc2ccc3c(c2)C(=O)N([C@@H](C)CO)C[C@H](C)[C@@H](CN(C)S(=O)(=O)c2c(C)noc2C)OCCCC[C@H](C)O3)cc1 was read as Pf Dd2 inh -83* and C diff growth -5.
`COc1cccc(CN2CCC3(CC2)CN(C(=O)Nc2ccc(F)cc2)[C@H](CO)c2c3c3ccc(OC)cc3n2C)c1` gave Pf Dd2 inh -35 and C diff growth 52.
Screening C[C@@H]1CN([C@@H](C)CO)C(=O)c2cc(NC(=O)c3ccccc3)ccc2O[C@@H](C)CCCCO[C@H]1CN(C)Cc1ccccc1 returned Pf Dd2 inh -85* and C diff growth 3.
CCCNC(=O)C[C@H]1CC[C@@H]2[C@H](COC[C@@H](O)CN2C(=O)Nc2ccc(Cl)c(Cl)c2)O1 was read as Pf Dd2 inh -28 and C diff growth 37.
Screening COc1ccc2c3c(n(C)c2c1)[C@@H](CO)N(C(=O)C1CC1)CC31CCN(C(=O)CN(C)C)CC1 returned Pf Dd2 inh -84* and C diff growth -4.
COc1ccc(S(=O)(=O)N(C)C[C@H]2Oc3ccc(NC(=O)C4CC4)cc3CC(=O)N([C@H](C)CO)C[C@@H]2C)cc1 was read as Pf Dd2 inh -25 and C diff growth -5.
Screening COc1ccccc1-c1cnc2c(c1)C(=O)N([C@@H](C)CO)C[C@@H](C)[C@H](CN(C)Cc1ccc(C(=O)O)cc1)O2 returned Pf Dd2 inh -8 and C diff growth 1.
Screening C[C@H]1CCCCO[C@@H](CN(C)Cc2ccc3c(c2)OCO3)[C@@H](C)CN([C@@H](C)CO)C(=O)c2cc(NC(=O)Cc3ccccc3)ccc2O1 returned Pf Dd2 inh -83* and C diff growth -3.
Screening COc1ccc(S(=O)(=O)N(C)C[C@@H]2OCCCC[C@@H](C)Oc3ccc(NC(=O)c4ccccc4)cc3C(=O)N([C@H](C)CO)C[C@H]2C)cc1 returned Pf Dd2 inh -85* and C diff growth 15.
Screening C[C@H](CO)N1C[C@H](C)[C@H](CN(C)Cc2ccccc2)Oc2ccc(NC(=O)CCN3CCOCC3)cc2CC1=O returned Pf Dd2 inh -43 and C diff growth 2.
C[C@@H]1CN([C@@H](C)CO)C(=O)c2c(c3ccccc3n2C)-c2ccccc2CO[C@@H]1CN(C)S(=O)(=O)c1cccc(F)c1 was read as Pf Dd2 inh -70 and C diff growth 3.

From PubChem BioAssay
